“And” between values parts separate entries of the source, which are not always exact repeats. Equal values may be shown once. Unmarked numbers belong to inactive results. Inconclusive results are not listed. A call without a number means that no potency is given here. The source made the active and inactive calls. Unless noted, calls follow the shape of the dose curve; as a rule, active = well fitted curve in the direction sought with a large enough effect in the repeat runs; inconclusive = weak or mixed curves; inactive = no such curve, though single readings can be large; an effect the other way counts as inactive or inconclusive.
Experiments:
[1] = target: Thyrotropin receptor (Homo sapiens) (UniProt P16473); experiment: qHTS assay to identify small molecule antagonists of the thyroid stimulating hormone receptor (TSHR) signaling pathway (AID 1259385; calls by dose curve; also: nearly all actives have a fitted effect of over 20% in size; also: potency is read from the fitted curve at half-maximal effect)
Sequence of Thyrotropin receptor (Homo sapiens) (P16473 whole entry, looked up): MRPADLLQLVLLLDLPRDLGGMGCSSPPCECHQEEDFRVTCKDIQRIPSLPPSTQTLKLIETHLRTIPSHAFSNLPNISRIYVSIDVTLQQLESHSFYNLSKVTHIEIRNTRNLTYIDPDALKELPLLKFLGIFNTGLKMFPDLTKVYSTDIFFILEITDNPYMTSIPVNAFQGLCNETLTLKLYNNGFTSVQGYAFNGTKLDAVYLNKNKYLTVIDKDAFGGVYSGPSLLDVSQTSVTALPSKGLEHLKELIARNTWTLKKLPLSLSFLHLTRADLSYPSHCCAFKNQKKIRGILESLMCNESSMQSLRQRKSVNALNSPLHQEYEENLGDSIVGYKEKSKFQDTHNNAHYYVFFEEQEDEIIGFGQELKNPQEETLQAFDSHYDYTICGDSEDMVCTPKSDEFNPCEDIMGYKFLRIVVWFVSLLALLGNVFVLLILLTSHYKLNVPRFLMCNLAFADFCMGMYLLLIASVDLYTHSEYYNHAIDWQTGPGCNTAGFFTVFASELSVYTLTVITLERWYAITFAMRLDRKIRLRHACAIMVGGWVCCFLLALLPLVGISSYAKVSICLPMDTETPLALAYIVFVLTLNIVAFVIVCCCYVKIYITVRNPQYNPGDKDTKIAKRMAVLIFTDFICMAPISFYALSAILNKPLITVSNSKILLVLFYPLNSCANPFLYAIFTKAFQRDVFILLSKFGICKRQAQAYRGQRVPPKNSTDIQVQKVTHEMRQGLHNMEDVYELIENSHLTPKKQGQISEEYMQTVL
Method in brief: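 Antagonist mode: compound-treated TSHR-expressing HEK293 cells were stimulated with 1.5 ng/mL TSH (final) in presence of Ro20-1724 for 30 min at RT. HTRF cAMP detection after 1 h; each compound tested at 15 concentrations, triplicate.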

[2] = qHTS assay to identify small molecule agonists of the estrogen receptor alpha (ER-alpha) signaling pathway in the presence of an antagonist - cell viability counter screen (AID 1259386);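 also: cells exposed to compounds for 22 h at 37 °C before the viability read; nearly all actives have a fitted effect of over 30% in size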; also: potency is read from the fitted curve at half-maximal effect
Method in brief: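 ICI-182,780 at 10.0nM final accompanies the compound titration (15 concentrations, 22hr, 37C) on VM7Luc4E2 cells. The CellTiter-Fluor fluorescence readout runs in the same wells as the luciferase assay.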

[3] = target: Progesterone receptor (Homo sapiens) (UniProt P06401); experiment: qHTS assay to identify small molecule agonists of the progesterone receptor (PR) signaling pathway (AID 1346784; calls by dose curve; also: nearly all actives have a fitted effect of over 30% in size)
Sequence of Progesterone receptor (Homo sapiens) (P06401 whole entry, looked up): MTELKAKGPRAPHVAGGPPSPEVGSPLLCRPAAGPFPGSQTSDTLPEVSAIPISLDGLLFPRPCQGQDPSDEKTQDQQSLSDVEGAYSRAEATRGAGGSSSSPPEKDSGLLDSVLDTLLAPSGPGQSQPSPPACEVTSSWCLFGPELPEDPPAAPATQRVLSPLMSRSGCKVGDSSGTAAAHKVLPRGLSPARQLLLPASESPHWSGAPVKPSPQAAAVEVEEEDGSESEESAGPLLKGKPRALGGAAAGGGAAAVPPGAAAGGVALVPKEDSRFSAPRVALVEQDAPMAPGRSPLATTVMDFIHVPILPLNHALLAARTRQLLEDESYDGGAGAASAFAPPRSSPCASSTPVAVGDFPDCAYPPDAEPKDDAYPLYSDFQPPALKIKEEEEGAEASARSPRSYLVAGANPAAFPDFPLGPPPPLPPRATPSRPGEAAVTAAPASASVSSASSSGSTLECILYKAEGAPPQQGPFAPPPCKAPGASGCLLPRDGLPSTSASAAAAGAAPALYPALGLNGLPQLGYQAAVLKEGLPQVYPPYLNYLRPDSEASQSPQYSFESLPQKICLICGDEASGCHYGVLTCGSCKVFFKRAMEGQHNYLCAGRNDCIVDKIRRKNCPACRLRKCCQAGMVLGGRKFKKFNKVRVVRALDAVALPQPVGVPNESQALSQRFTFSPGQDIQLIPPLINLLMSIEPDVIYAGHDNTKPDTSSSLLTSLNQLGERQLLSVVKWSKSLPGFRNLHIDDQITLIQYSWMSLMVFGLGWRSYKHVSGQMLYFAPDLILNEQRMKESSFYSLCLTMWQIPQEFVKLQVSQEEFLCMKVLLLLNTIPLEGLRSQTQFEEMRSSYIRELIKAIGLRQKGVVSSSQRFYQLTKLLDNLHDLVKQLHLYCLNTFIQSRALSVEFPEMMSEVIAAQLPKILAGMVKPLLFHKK
Method in brief: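 PR-UAS-bla HEK 293T cells (beta-lactamase reporter under UAS) in 2% charcoal-stripped FBS, dosed with 23 nL compound after 6 hr, incubated 16hr at 37C. LiveBLAzer B/G FRET substrate added, fluorescence read after 2 hours.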

[4] = qHTS assay to identify small molecule antagonists of the progesterone receptor (PR) signaling pathway - cell viability counter screen (AID 1346798); also: series mostly up to about 92 µM; nearly all actives have a fitted effect of over 50% in size
Method in brief: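 PR-UAS-bla HEK293T cells, 3,000/well in 2% charcoal-stripped FBS medium, dosed with compounds plus R5020 agonist and incubated 16 h at 37C. Viability then measured in the same wells by CellTiter-Glo luminescence after 30 min at RT.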

[5] = qHTS assay to identify small molecule agonists of the progesterone receptor (PR) signaling pathway - cell viability counter screen (AID 1346799; calls by dose curve; also: nearly all actives have a fitted effect of over 45% in size; also: potency is read from the fitted curve at half-maximal effect)
Method in brief: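 Counter screen in the PR-UAS-bla HEK293T wells (2% charcoal-stripped FBS, 16 h compound exposure at 37 C) after the bla read. CellTiter-Glo added, 30 min at room temperature, luminescence read as cell viability.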

[6] = qHTS assay to identify small molecule antagonists of the TGF-beta/Smad signaling pathway - cell viability counter screen (AID 1346824); also: nearly all actives have a fitted effect of over 50% in size
Method in brief: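 Cytotoxicity counter-screen run in the same wells as the beta-lactamase Smad reporter read: CellTiter-Glo luminescence after 30 min at room temperature. HEK 293T SBE-bla cells had 5 hr compound exposure at 37 C with TGF-beta1 (0.25 ng/mL stock).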

[7] = qHTS assay to identify small molecule agonists of the TGF-beta/Smad signaling pathway - cell viability counter screen (AID 1346829); also: top concentration of the series differs between compounds; nearly all actives have a fitted effect of over 45% in size
Method in brief: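 Same-well cytotoxicity: CellTiter-Glo added after the 2 hr room-temperature beta-lactamase substrate step, luminescence measured 30 min later; cells had 5 hr of compound at 37 C.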

[8] = qHTS assay to identify small molecule agonists of the TGF-beta/Smad signaling pathway (AID 1346859; active = well fitted activation curve with a large enough effect in the signal ratio in the repeat runs, not every such curve was filed as active; the % refers to the signal ratio; also: series mostly up to about 77 µM)
Method in brief: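 SBE-bla HEK293T cells plated overnight, then compound exposure for 5 h at 37 C. Beta-lactamase reporter read with LiveBLAzer B/G FRET substrate after 2 h at room temperature, fluorescence at 405 nm excitation, 460/530 nm emission.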

[9] = target: Thyrotropin-releasing hormone receptor (Homo sapiens) (UniProt P34981); experiment: qHTS assay to identify small molecule antagonists of the thyrotropin-releasing hormone receptor (TRHR) signaling pathway (AID 1346877; active = well fitted inhibition curve with a large enough effect in the repeat runs, not every such curve was filed as active; also: series mostly up to about 51 µM)
Sequence of Thyrotropin-releasing hormone receptor (Homo sapiens) (P34981 whole entry, looked up): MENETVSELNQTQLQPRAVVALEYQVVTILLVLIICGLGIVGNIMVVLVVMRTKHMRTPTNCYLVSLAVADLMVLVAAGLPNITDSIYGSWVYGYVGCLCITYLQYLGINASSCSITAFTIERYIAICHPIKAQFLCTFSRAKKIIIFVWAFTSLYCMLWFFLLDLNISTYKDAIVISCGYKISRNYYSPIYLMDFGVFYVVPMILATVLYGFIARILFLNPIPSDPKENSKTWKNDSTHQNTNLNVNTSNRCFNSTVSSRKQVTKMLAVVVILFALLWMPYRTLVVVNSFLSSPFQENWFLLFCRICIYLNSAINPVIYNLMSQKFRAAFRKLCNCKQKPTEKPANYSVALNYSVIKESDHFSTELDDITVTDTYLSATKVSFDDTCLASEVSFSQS
Method in brief: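 Screening used HEK293 cells engineered with TRHR, with a brief 5 min room-temperature compound exposure preceding addition of TRH to 1 nM. The read-out was kinetic calcium-dye fluorescence, concentration-response from 15 doses in triplicate.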

[10] = target: Thyrotropin-releasing hormone receptor (Homo sapiens) (UniProt P34981); experiment: qHTS assay to identify small molecule agonists of the thyrotropin-releasing hormone receptor (TRHR) signaling pathway (AID 1346891; calls by dose curve; also: series mostly up to about 58 µM)
Method in brief: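 HEK293 cells expressing TRHR plated 18 h at 37 C/5% CO2, calcium dye-loaded 2 h at 37 C, then compound added (agonist mode); kinetic calcium fluorescence read 3 min at 1 s intervals; 15 concentrations in triplicate.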

[11] = Human pregnane X receptor (PXR) small molecule agonists, qHTS cell viability counter screen (AID 1346977); also: nearly all actives have a fitted effect of over 50% in size; also: potency is read from the fitted curve at half-maximal effect
Method in brief: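 PXR-Luc HepG2 cells (2,000/well, 5% charcoal-stripped FBS) preincubated 5 hr, then exposed to compounds 24 hr at 37 C. Viability read in the same wells by CellTiter-Fluor fluorescence, reagent added at 23 hr, 1 hr incubation.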

[12] = Caspase-3/7 induction in HepG2 cells by small molecules, qHTS assay (AID 1346978); also: nearly all actives have a fitted effect of over 15% in size; also: potency is read from the fitted curve at half-maximal effect
Method in brief: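 Caspase-3/7 induction was measured by Caspase-Glo 3/7 luminescence (30 min, room temperature) after a 17 hr compound exposure of wild-type HepG2 cells seeded at 2,000 per well and pre-incubated 5 hr.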

[13] = Caspase-3/7 induction in CHO-K1 cells by small molecules, qHTS cell viability counter screen (AID 1346979); also: nearly all actives have a fitted effect of over 35% in size; also: potency is read from the fitted curve at half-maximal effect
Method in brief: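 Wild-type CHO-K1 cells (1,500/well) treated with compound after 5 h plating; after 16 h at 37C, viability read as CellTiter-Fluor fluorescence following 1 h reagent incubation, in the same wells as the caspase read.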

[14] = Caspase-3/7 induction in HepG2 cells by small molecules, qHTS cell viability counter screen (AID 1346981); also: nearly all actives have a fitted effect of over 30% in size; also: potency is read from the fitted curve at half-maximal effect
Method in brief: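 Multiplexed with the caspase-3/7 assay: HepG2 cells, 16 hr compound treatment, CellTiter-Fluor viability detection by fluorescence.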

[15] = target: Nuclear receptor subfamily 1 group I member 2 (Homo sapiens) (UniProt O75469); experiment: Human pregnane X receptor (PXR) small molecule agonists, qHTS assay (AID 1346982); also: nearly all actives have a fitted effect of over 35% in size
Sequence of Nuclear receptor subfamily 1 group I member 2 (Homo sapiens) (O75469 whole entry, looked up): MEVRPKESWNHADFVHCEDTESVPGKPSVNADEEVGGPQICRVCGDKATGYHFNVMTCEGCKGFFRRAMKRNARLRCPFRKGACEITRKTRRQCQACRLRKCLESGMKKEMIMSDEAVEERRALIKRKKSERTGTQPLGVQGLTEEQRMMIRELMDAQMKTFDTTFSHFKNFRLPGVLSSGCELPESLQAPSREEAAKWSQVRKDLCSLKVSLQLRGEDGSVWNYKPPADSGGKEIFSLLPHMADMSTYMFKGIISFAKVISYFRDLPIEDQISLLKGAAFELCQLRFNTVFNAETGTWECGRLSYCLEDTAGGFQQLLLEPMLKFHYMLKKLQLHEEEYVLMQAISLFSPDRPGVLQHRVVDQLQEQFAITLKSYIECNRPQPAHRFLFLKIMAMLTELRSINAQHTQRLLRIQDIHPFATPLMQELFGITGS
Method in brief: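 We seeded PXR-Luc HepG2 cells in assay medium containing 5% charcoal-stripped FBS, added compounds 5 hr later, incubated 24 hr, and read luminescence with ONE-Glo reagent.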

[16] = Caspase-3/7 induction in CHO-K1 cells by small molecules, qHTS assay (AID 1346980); also: nearly all actives have a fitted effect of over 15% in size
Method in brief: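 Luminescent Caspase-Glo 3/7 read (30min, room temperature) quantified apoptosis induction. Cells were wild-type CHO-K1, treated with compound for 17hr at 37 C and 5% CO2.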

[17] = target: Nuclear receptor subfamily 1 group I member 2 (Homo sapiens) (UniProt O75469); experiment: CYP3A4 induction through human pregnane X receptor (PXR) by small molecules, qHTS assay (AID 1346984); also: nearly all actives have a fitted effect of over 40% in size
Method in brief: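 qHTS, concentration-response format: HepG2 DPX-2 line, PXR/CYP3A4-luc. Exposure 24 h, 37C. Substrate Luciferin-IPA 3uM final, 3 h. Detection One-Glo, 30 min RT.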

[18] = target: Nuclear receptor subfamily 1 group I member 2 (Homo sapiens) (UniProt O75469); experiment: Human pregnane X receptor (PXR) activation by small molecules, qHTS assay (AID 1346985); also: nearly all actives have a fitted effect of over 40% in size
Method in brief: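 DPX-2 cells (HepG2 co-transfected with a PXR response element and a CYP3A4-promoter luciferase construct) were seeded at 2,000 per well, rested 5 hr at 37C, then exposed to DMSO-dissolved compounds for 24 hr. Activation was read as luciferase luminescence.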

[19] = target: Progesterone receptor (Homo sapiens) (UniProt P06401); experiment: qHTS assay to identify small molecule antagonists of the progesterone receptor (PR) signaling pathway (AID 1346795; active = well fitted inhibition curve with a large enough effect in the signal ratio in the repeat runs, not every such curve was filed as active; the % refers to the signal ratio; also: potency is read from the fitted curve at half-maximal effect)
Method in brief: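 PR-UAS-bla HEK293T cells with beta-lactamase reporter under UAS control, in 2% charcoal-stripped FBS, treated with compounds plus 1 nM promegestone (R5020, final) for 16 hr at 37C. Read-out: FRET beta-lactamase substrate fluorescence after 2 hr at room temperature.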

SMILES	Potency [1]	Potency [2]	Potency [3]	Potency [4]	Potency [5]	Potency [6]	outcome [7]	outcome [8]	outcome [9]	outcome [10]	Potency [11]	Potency [12]	Potency [13]	Potency [14]	Potency [15]	outcome [16]	Potency [17]	Potency [18]	Potency [19]
OC1CCCCC1c1ccccc1 (configuration not stated)	inactive	inactive	inactive	inactive	inactive	inactive	inactive	inactive	inactive	inactive	inactive	inactive	inactive	inactive	inactive				
CC(C)CCCC(C)N (configuration not stated)	inactive	inactive	inactive	inactive	inactive	inactive	inactive	inactive	inactive	inactive	inactive	inactive	inactive	inactive	inactive	inactive	inactive	inactive	
CC(C)=CCCC(C)CC(=O)O (configuration not stated)	inactive	inactive	inactive		inactive	inactive	inactive	inactive	inactive		inactive	inactive			inactive				inactive
CN(C)CCCN1c2ccccc2CCc2ccc(Cl)cc21	68.6 µM (active) and 29.8 µM (active)	68.6 µM (active)	inactive		30.6 µM (active) and 23.7 µM (active)	inactive		inactive	inactive	inactive	30.6 µM (active) and 29.8 µM (active)	61.1 µM (active)	68.6 µM (active) and 29.8 µM (active)	61.1 µM (active) and 29.8 µM (active)					26.6 µM (active)
Brc1c(NC2=NCCN2)ccc2nccnc12	inactive	inactive	inactive		inactive	inactive	inactive	inactive				inactive	inactive	inactive		inactive			inactive
CCc1ccc(O)c(OC)c1	inactive	inactive	inactive	inactive	inactive	inactive	inactive	inactive	inactive	inactive	inactive	inactive	inactive	inactive	inactive	inactive			
C=C1CC[C@H]2C[C@@H]1C2(C)C	inactive	inactive	inactive	inactive	inactive	inactive	inactive	inactive	inactive	inactive	inactive	inactive	inactive	inactive	inactive	inactive			
COc1c(N2C[C@@H]3CCCN[C@@H]3C2)c(F)cc2c(=O)c(C(=O)O)cn(C3CC3)c12	inactive	inactive	inactive		inactive		inactive	inactive			inactive	inactive	inactive	inactive	inactive	inactive	inactive	inactive	inactive

Reference: PubChem BioAssay (Tox21)
